Measurements taken from PubChem BioAssay (NCI).
Compounds without any hit were thinned out: in the full panel of roughly 83,000, 20% have a hit.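 Single-dose data. Exposure time 48 hours. Values below 10 considered active.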 Active and inactive are the calls of the source.

These molecules were tested on MDA-MB-435 melanoma (assay: NCI-60 one-dose screen, 48 h (100 = growth as untreated, 0 = no growth, -100 = all killed)). Details: 10 µM unless noted.
Protocol: Growth inhibition of the MDA-MB-435 human Melanoma tumor cell line is measured as a screen for anti-cancer activity. Cells are grown in 96 well plates and exposed to the test compound for 48 hours. Compounds are tested at a single concentration, which is 10^-5 M for most compounds. The reported endpoint is percent growth (GI% or GIPRCNT), where numbers from 0 - 100% represent growth inhibition, and numbers from -100% - 0 represent cell death. For example, a value of 40 represents 60% growth inhibition. A value of 0 means no net growth occurred over the course of the experiment. A value of -40 indicates 40% of cells at the beginning of the experiment died by the end of the experiment. A value of -100 means all cells are dead at the end of the experiment.
NCI-60 Human Tumor Cell Lines Screen was performed using the standard one-dose NCI protocol, which is described in more detail at https://dtp.cancer.gov/discovery_development/nci-60/default.htm.
Compounds with GIPRCNT values below 10 were considered active. Activity score was based on GIPRCNT using the following formula: […]
Score is 0 for GIPRCNT values of 100 or above, 50 for GIPRCNT values of 0, and 100 for GIPRCNT values of -100.
In the case of O=c1[nH]c(=S)c2c(n1CCCO)CCC2, the growth is reported as 97% (inactive). COC(=O)c1ccc(C(=O)Nc2ccccc2N)cc1 was tested, and the growth was 77.7% (inactive). With COC(=O)[C@H]1CCCN1C(=O)[C@H]1CCCN1C(=O)[C@@H](Cc1c[nH]c2ccccc12)NC(=S)Nc1cc(C(F)(F)F)cc(C(F)(F)F)c1 the growth was 31.6% (inactive). CC1SC(c2ccc(Cl)cc2)N(CCc2cccs2)C1=O (stereo not given) was tested, and the growth was -37.4% (active). For COc1ccc(/C=N/NC(=O)c2cnn3c2NC(c2ccccc2)C3)cc1OC1CCCC1 (stereo not given), the growth was 61.7% (inactive). With COc1ncc(F)c(OC)n1 the growth was 106% (inactive). O=C1/C(=C/c2ccc(F)cc2)CN(Cc2cn(CCNc3ccnc4cc(Cl)ccc34)nn2)C/C1=C\c1ccc(F)cc1 was tested, and the growth was -86.5% (active). With O=c1[nH]c(=S)[nH]c(=O)n1Cc1cccc2ccccc12 the growth was 99.7% (inactive). With Cn1c2ccc(Cl)cc2c2nn(C(=O)c3ccccc3)c(=O)nc21 the growth was 111% (inactive). In the case of COc1ccc(NS(=O)(=O)c2ccc(-c3cnc(C4CC4)o3)cc2)cc1, the growth is reported as 1.55% (active). O=S(=O)(Nc1ccccc1Cl)c1ccc(-c2cnc(C3CC3)o2)cc1 was tested, and the growth was -35.2% (active). COc1ccc(/C=C2\SC(=O)N(CN3CCN(c4cc5c(cc4F)c(=O)c(C(=O)O)cn5C4CC4)CC3)C2=O)cc1 was tested, and the growth was 98% (inactive). With Oc1ccccc1/C=N/Nc1nc2ccccc2s1 the growth was 56.9% (inactive). With Cc1ccc(S(=O)(=O)N2CCc3ccc(O)c4c3C2Cc2ccc3c(c2-4)OCO3)cc1 (stereo not given) the growth was -4.03% (active). With Cc1nn2c(-c3nc4ccc(Cl)cc4[nH]3)c(-c3ccc(F)cc3)nc2s1 the growth was 99.7% (inactive). For CC1CCCCN1S(=O)(=O)c1ccc(CN=C=S)cc1 (stereo not given), the growth was 47.2% (inactive). For Cc1ccc2c(c1)c(Sc1ccc(C(=O)NO)cc1)c1n2CN(C)CC1, the growth was 18.9% (inactive). COc1cc(C2C3=C(COC3=O)N(CCO)c3cc4c(cc32)OCO4)cc(OC)c1O (stereo not given) was tested, and the growth was -39.6% (active). With COc1cc(/C=C/c2cc(/C=C/c3ccc(O)c(OC)c3)n(-c3ccccc3)n2)ccc1O the growth was -67.3% (active). In the case of C[C@H]1C(=O)C23CCC1C[C@@]21O[C@@H]2C(C)(C)C=CC(=O)C23COC1=O, the growth is reported as 107% (inactive). For COc1ccc(-n2ncc3c2ccc2cc(S(=O)(=O)c4ccccc4)c(=O)n(C)c23)cc1, the growth was 90.3% (inactive). With COc1cc(/C=C/C(=O)CC(=O)/C=C/c2cc(Br)c(OC)c(OC)c2)cc(Br)c1OC the growth was 101% (inactive). In the case of O=C1/C(=C/c2ccccc2F)CNC/C1=C\c1ccccc1F, the growth is reported as -56.7% (active). O=c1c2c(=NCCN3CCCC3)cc3c(=O)n(CCCN4CCOCC4)c(=O)c4c(-c5ccc(CN6CCCC6)cc5)cc(c(O)n1CCCN1CCOCC1)c2c4-3 was tested, and the growth was -90.1% (active). In the case of O=C(CCCCCCC(=O)Nc1ccc2c(c1)/C(=C/c1ccc[nH]1)C(=O)N2)NO, the growth is reported as -1.97% (active). CCCCCCCC/C=C\CCCCCCCCOc1cccc(CC(=O)NCC[N+]2(C)CCCC2)c1 was tested, and the growth was 85.7% (inactive). For Cc1ccccc1-n1nnc(C(=O)Nc2ccc(-c3ccccc3)cn2)c1C, the growth was 23.8% [50 µM] (inactive). For COc1cc2nc(SCc3cc(OC)c(OC)c(OC)c3)n(-c3ccccc3OC)c(=O)c2cc1OC, the growth was 0.0693% (active). For CN1CCc2c(Sc3ccc(C(=O)NO)cc3)c3ccccc3n2C1, the growth was 23.7% (inactive). With CCN1CCN(c2nc3ccccc3c3c(=O)c4cc(F)ccc4sc23)CC1 the growth was 10.2% (inactive). With CSc1ccc(OC(C)=O)cc1C the growth was 91.3% (inactive). With COc1cc(C2CC(=O)Nc3c2ccc2ccccc32)cc(Br)c1OC (stereo not given) the growth was -55.5% (active). With Oc1ccc2ccccc2c1C1NN=C(c2ccccc2)S1 (stereo not given) the growth was 29.4% (inactive). COc1cc(CNCCCN2C(=O)c3ccc4c5c(ccc(c35)C2=O)C(=O)N(CCCNCc2cc(OC)c(OC)c(OC)c2)C4=O)cc(OC)c1OC was tested, and the growth was -71.5% (active). O=C1CCC(N2Cc3c(C#CCCCNC(=O)c4cc5c(o4)C(=O)c4ccccc4C5=O)cccc3C2=O)C(=O)N1 (stereo not given) was tested, and the growth was -94.5% (active). With Cc1ccc(-c2c3c(N)c4c(nc3nc3c2c(C)nn3-c2ccccc2)CCCC4)cc1 the growth was 96.4% (inactive). For NS(=O)(=O)c1ccc(C(=O)N/N=C(\CS(=O)(=O)c2ccccc2)c2cc3cc(Br)ccc3o2)cc1, the growth was 73% (inactive). In the case of Cc1nn(CC(=O)O)c2c1C(=O)CC(C)(C)C2, the growth is reported as 106% (inactive). For CCCCCCCC/C=C\CCCCCCCCOc1cccc(CC(=O)NCC[N+](C)(C)C)c1, the growth was 91.5% (inactive). For CN1CCN(c2ccc3nc(-c4ccc5nc(-c6ccc(C(F)(F)F)cc6)[nH]c5c4)[nH]c3c2)CC1, the growth was 49.8% (inactive).
